From PubChem BioAssay AID493231 (Broad Institute, 2011)
Potency and affinity values are given separately. Activity calls are given as the source filed them. Where a call stands in place of a potency, no number is given. How the calls were made is not given here.

Target: Acyl-homoserine lactone acylase PvdQ (Pseudomonas aeruginosa (strain ATCC 15692 / DSM 22644 / CIP 104116 / JCM 14847 / LMG 12228 / 1C / PRS 101 / PAO1)) (UniProt Q9I194)
Assay: P. aeruginosa PvdQ acylase inhibitors, dose response, biochemical, fluorescence, plate reader and imaging, cherry-picks (AID 493231);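 further: more negative values mean stronger inhibition of the acylase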
Conditions: purified PvdQ acylase, fluorogenic substrate; series mostly up to 10 µM

Sequence of Acyl-homoserine lactone acylase PvdQ (Pseudomonas aeruginosa (strain ATCC 15692 / DSM 22644 / CIP 104116 / JCM 14847 / LMG 12228 / 1C / PRS 101 / PAO1)) (Q9I194 whole entry, looked up): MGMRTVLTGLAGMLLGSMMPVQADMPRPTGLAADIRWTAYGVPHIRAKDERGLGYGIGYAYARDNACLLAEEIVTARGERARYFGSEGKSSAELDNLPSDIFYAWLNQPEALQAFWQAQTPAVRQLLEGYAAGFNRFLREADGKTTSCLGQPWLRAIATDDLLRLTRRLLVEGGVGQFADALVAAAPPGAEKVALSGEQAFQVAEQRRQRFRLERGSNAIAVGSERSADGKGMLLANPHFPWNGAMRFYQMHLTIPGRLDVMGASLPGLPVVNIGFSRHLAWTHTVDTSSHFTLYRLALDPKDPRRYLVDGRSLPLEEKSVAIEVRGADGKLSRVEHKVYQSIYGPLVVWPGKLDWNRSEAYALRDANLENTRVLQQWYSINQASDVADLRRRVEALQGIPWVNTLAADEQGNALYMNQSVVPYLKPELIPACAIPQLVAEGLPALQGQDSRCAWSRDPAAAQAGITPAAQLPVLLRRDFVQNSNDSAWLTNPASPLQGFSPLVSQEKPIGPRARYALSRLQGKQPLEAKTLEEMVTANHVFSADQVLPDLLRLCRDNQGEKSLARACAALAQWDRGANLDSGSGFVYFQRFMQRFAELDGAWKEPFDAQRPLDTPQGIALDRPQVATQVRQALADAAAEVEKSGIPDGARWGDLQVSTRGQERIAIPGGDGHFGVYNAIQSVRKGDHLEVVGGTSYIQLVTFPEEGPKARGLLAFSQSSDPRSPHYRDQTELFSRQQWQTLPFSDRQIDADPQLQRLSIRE

## O=[N+]([O-])c1nn(-c2ccc(Cl)cc2)n(O)c1=NCc1ccccc1
  outcome: inactive

## O=C1CCCN=C(Nc2ccc(F)c(Cl)c2)S1
  outcome: inactive

## CCCc1nnc(NC(=O)Cn2cnc3ccccc3c2=O)s1
  outcome: inactive

## COc1cc(NC(=S)NC2CC(C)(C)NC(C)(C)C2)cc(OC)c1
  outcome: inactive

## O=[N+]([O-])c1ccc2c(c1)Cc1cc(F)ccc1-2
  outcome: inactive

## CN(C)C(=O)Nc1ccccc1
  outcome: inactive

## COc1ccc(OCCSc2nc3ccccc3n2CCC(=O)O)cc1
  outcome: inactive

## CCOC(=O)c1ccc(N2Cc3ccccc3C2=NC(=O)c2ccncc2)cc1
  outcome: inactive

## O=c1oc(-c2ccc(F)cc2)nc2ccsc12
  outcome: inactive

## CCOc1ccc(NC(=O)NCc2cccn2C)cc1
  outcome: inactive

## COc1ccc(-c2onc3ccc(Br)cc23)cc1
  outcome: inactive

## CCOC(=O)c1[nH]c2c(c1C)C(=O)CC(c1ccco1)C2 (stereo unspecified)
  outcome: inactive

## Nc1nc(-c2ccc(Cl)cc2)nn1C(=O)c1ccco1
  outcome: inactive

## CN(C(=O)CCn1c(=S)oc2ccccc21)c1ccc(F)cc1
  outcome: inactive

## COc1ccc(C2NCCc3c2[nH]c2ccccc32)cc1COc1ccc(F)cc1 (stereo unspecified)
  outcome: inactive

## CN(c1ccc(C(=O)NC2CC3CCC2C3)cc1)S(C)(=O)=O (stereo unspecified)
  outcome: inactive

## O=C(Nc1cccc(NC(=O)c2sc3ccccc3c2Cl)c1)c1ccco1
  outcome: inactive

## Cc1cc(C)nc(NS(=O)(=O)c2ccc(NC(=O)c3ccc(N4C(=O)CCC4=O)cc3)cc2)n1
  outcome: inactive

## CC(C)(C)OC(=O)N(CCc1ccccc1)Cc1ccccc1OCc1cccc(NC(=O)C2CC2)c1
  outcome: inactive

## COc1cc2nc(CN3CCN(S(=O)(=O)c4c(F)cccc4F)CC3)[nH]c(=O)c2cc1OC
  outcome: inactive

## CC1=C(C(=O)Nc2ccccc2)C(c2coc3ccccc3c2=O)C2=C(CCCC2=O)N1 (stereo unspecified)
  outcome: inactive

## CCOC(=O)C(Oc1ccc(=O)[nH]n1)C(C)=O (stereo unspecified)
  outcome: inactive

## COc1ccc(-c2cc3cccc(OC)c3oc2=O)cc1
  outcome: inactive

## O=C(COc1ccccc1)OCC(=O)c1ccc(S(=O)(=O)N2CCCCC2)cc1
  outcome: inactive

## C=CCn1c(=O)/c(=C/c2ccc(C)o2)s/c1=C(/C#N)C(=O)c1ccccc1
  outcome: inactive

## Cc1ccc(S(=O)(=O)NCc2ccccn2)cc1C
  outcome: inactive

## Cc1cccc2c(=O)cc(C)n(Cc3ccccc3)c12
  outcome: inactive

## NC(=O)c1ccc(NC(=O)COC(=O)c2n[nH]c3ccccc23)cc1
  outcome: inactive

## N#Cc1cc([N+](=O)[O-])ccc1Oc1cccc(/C=N/NC(=O)c2cccc(Cl)c2)c1
  outcome: inactive

## O=C(Nc1cccc(Br)c1)c1ccc2c(c1)SC1=NS(=O)(=O)CCN12
  outcome: inactive

## Clc1ccc2nc(-c3ccc4c(c3)OCO4)cn2c1
  outcome: inactive

## CCN(c1ccccc1)S(=O)(=O)c1cc(C(=O)Nc2ccccc2Cl)ccc1F
  outcome: inactive

## Cc1ccsc1C(=O)NCCC(c1ccccc1)c1ccccc1
  outcome: inactive

## O=C1CC(c2ccccc2)Cc2nc(NC3CC3)ncc21 (stereo unspecified)
  outcome: inactive

## c1ccc(CCc2ccccn2)cc1
  outcome: inactive

## C/C(CCC1CC(C)OC1=O)=N/Nc1nc(-c2ccccc2)cs1 (stereo unspecified)
  outcome: inactive
